Holding throughout (assay type): functional
Experiment [1] concerns Plasmodium falciparum. Put plainly: GSK_TCMDC: Inhibition of Plasmodium falciparum 3D7 in whole red blood cells, using parasite LDH activity as an index of growth. Test compounds present at 2uM.
Experiment [2] deals with Plasmodium falciparum. Put plainly: GSK_TCMDC: Inhibition of Plasmodium falciparum Dd2 in whole red blood cells, using parasite LDH activity as an index of growth. Test compounds present at 2uM.
In another experiment the test system is HepG2. Briefly: GSK_TCMDC: Percent inhibition of human HepG2 cell line. Test compounds present at 10uM.

The structures appear in SMILES notation.

Take `O=C(NCc1cccc(F)c1)Nc1cccc(-c2ccc(-c3nc4cc(F)ccc4[nH]3)cc2)c1`: the values for the Inhibition in the experiment with Plasmodium falciparum [1], with Plasmodium falciparum [2] and with HepG2 were 84%, 0% and 46%, respectively.

With `CC(C)C1=C[C@H]2C[C@]3(C4OCCO4)[C@@H]4CC[C@@H](C)[C@H]4C[C@@]2(COCc2cccc(C#N)c2)[C@]13C(=O)OC(c1ccccc1)c1ccccc1`, the figures for the Inhibition in the experiment with Plasmodium falciparum [1], with Plasmodium falciparum [2] and in the experiment with HepG2 were 88%, 92% and 0%, respectively.

`Cc1cc(-c2cccc(CNC3CCN(C)CC3)c2)ccc1S(=O)(=O)NCc1ccccc1.O=C(O)C(F)(F)F`: the Inhibition in the experiment on Plasmodium falciparum [1] was 99%; in the experiment with Plasmodium falciparum [2] it was 90%; in the experiment on HepG2 it was 53%.

On to `O=C(Cc1c[nH]cn1)Nc1ccc(-c2ccc(-c3nc4cc(C(F)(F)F)ccc4[nH]3)s2)cc1`, for which the Inhibition in the experiment on Plasmodium falciparum [1] is listed as 100%; in the experiment on Plasmodium falciparum [2] it was 99%; in the experiment on HepG2, 48%.

For the compound `CCCOc1ccc(C(F)(F)F)cc1NC(=O)c1nc2nc(C)cc(C)n2n1`, the Inhibition in the experiment with Plasmodium falciparum [1] is on record as 90%; in the experiment with Plasmodium falciparum [2] it was 88%; with HepG2, 7%.

Take `CCOc1cc(C(=O)Nc2ccc3nc(N4CCCCC4)cc(C)c3c2)cc(OCC)c1OCC`: the results for the Inhibition in the experiment with Plasmodium falciparum [1], with Plasmodium falciparum [2] and in the experiment with HepG2 were 100%, 2% and 26%, respectively.

Take `CCNS(=O)(=O)c1ccc(Oc2ccc([N+](=O)[O-])cc2)cc1`: the Inhibition with Plasmodium falciparum [1] stood at 94%; with Plasmodium falciparum [2], 85%; in the experiment on HepG2, 1%.

`N#Cc1ccc2[nH]c(-c3cc(-c4cccc(F)c4)cnc3N)nc2c1.O=C(O)C(F)(F)F`: the results for the Inhibition in the experiment with Plasmodium falciparum [1], with Plasmodium falciparum [2] and in the experiment with HepG2 were 100%, 93% and 46%, respectively.

As for `CN(C)c1ccc(OCCCCCCOc2ccccc2)cc1.Cl`, the Inhibition with Plasmodium falciparum [1] was 85%; with Plasmodium falciparum [2] it was 68%; with HepG2, 0%.

With `Cc1ccc(CN2CCN(c3cc4c(cc3Cl)CCN4C(=O)Cc3ccc(Cl)c(NC(=O)Nc4cccc(C#N)c4)c3)CC2)cc1`, the Inhibition with Plasmodium falciparum [1] stood at 92%; in the experiment with Plasmodium falciparum [2] it was 29%; in the experiment on HepG2, 3%.

`CCN(CC)S(=O)(=O)c1ccc(C=CC(=O)Nc2cc(Cl)ccc2N2CCOCC2)cc1`: the Inhibition is given as 90% in the experiment with Plasmodium falciparum [1], 65% in the experiment with Plasmodium falciparum [2] and 3% in the experiment with HepG2.

Take `CCCc1cc(Cc2cnc(N)nc2N)cc(OC)c1OC`: the Inhibition is 87% in the experiment with Plasmodium falciparum [1], 4% in the experiment on Plasmodium falciparum [2] and 2% in the experiment with HepG2.

As for `O=C(/C=C/c1ccc(Cl)c(Cl)c1)NCCCCN1CCCN(C(=O)Nc2cc(Cl)cc(Cl)c2)CC1`, the Inhibition is recorded as 97% in the experiment with Plasmodium falciparum [1], 1% in the experiment with Plasmodium falciparum [2] and 21% in the experiment on HepG2.

As for `Cc1cccn2c(=O)c3cc(C(=O)NCc4cccnc4)c(=N)n(CCc4ccccc4)c3nc12`, the Inhibition in the experiment on Plasmodium falciparum [1] came out at 99%; in the experiment on Plasmodium falciparum [2] it was 38%; with HepG2 it was 0%.

`COc1cc(NCCCNC(=O)c2ccc(Cl)c(Cl)c2)nc2ccccc12`: the Inhibition in the experiment on Plasmodium falciparum [1] is given as 99%; in the experiment on Plasmodium falciparum [2] it was 100%; in the experiment with HepG2 it was 48%.

For `O=C(/C=C/c1ccc(Cl)c(Cl)c1)NC1CCN(Cc2ccc(O)cc2)CC1.O=C(O)C(F)(F)F`, the Inhibition in the experiment on Plasmodium falciparum [1] worked out at 100%; with Plasmodium falciparum [2], 43%; in the experiment on HepG2 it was 0%.

As for `CCC(CSC1CCCCC1)N(C)CCN(C)C(CC)CSC1CCCCC1.Cl` (stereo not given), the Inhibition was found to be 98% in the experiment on Plasmodium falciparum [1], 98% with Plasmodium falciparum [2] and 84% with HepG2.

With `Cc1cccc2nc(-c3cccc(-c4ccc(CNCc5cnn(-c6ccccc6)n5)cc4)c3)[nH]c12.O=C(O)C(F)(F)F`, the Inhibition was determined as 100% with Plasmodium falciparum [1], 66% in the experiment with Plasmodium falciparum [2] and 20% with HepG2.

For the compound `CCCCCCCc1c(C)nc2c(OC)cccc2c1O`, the figures for the Inhibition with Plasmodium falciparum [1], with Plasmodium falciparum [2] and with HepG2 were 89%, 85% and 0%, respectively.

As for `Cl.NC(=O)c1cccc(Nc2nccc(Nc3ccc(Oc4c(Cl)cccc4Cl)c(Cl)c3)n2)c1`, the Inhibition with Plasmodium falciparum [1] is listed as 93%; in the experiment with Plasmodium falciparum [2] it was 17%; with HepG2, 2%.

For `Brc1ccc(Nc2nc3ccccc3nc2Nc2ccc(Br)cc2)cc1`, the Inhibition in the experiment on Plasmodium falciparum [1] is on record as 100%; in the experiment on Plasmodium falciparum [2], 100%; in the experiment on HepG2 it was 18%.

For `CCCCOC(=O)C1=C(C)NC2=C(C(=O)CC(c3ccc(OC)c(OC)c3)C2)C1c1ccc(O)cc1` (stereo not given), the Inhibition is 90% in the experiment on Plasmodium falciparum [1], 75% with Plasmodium falciparum [2] and 0% in the experiment on HepG2.

Regarding `CC(C)OC(=O)c1cccnc1SCC(=O)Nc1ccc(C(F)(F)F)cc1Cl`, the Inhibition in the experiment on Plasmodium falciparum [1] is reported as 97%; in the experiment on Plasmodium falciparum [2], 88%; in the experiment with HepG2, 3%.

Turning to `N#CCCN1CCN(Cc2ccc(-c3cccc(-c4nc5cc(F)ccc5[nH]4)c3)cc2)CC1.O=C(O)C(F)(F)F`, the Inhibition was determined as 91% in the experiment with Plasmodium falciparum [1], 17% in the experiment with Plasmodium falciparum [2] and 16% in the experiment with HepG2.

Take `COc1ccc(NC(=O)[C@H](CC(C)C)Nc2cc(C)nc(NCC3CCCCC3)n2)cc1.O=C(O)C(F)(F)F`: the Inhibition in the experiment with Plasmodium falciparum [1] is given as 100%; in the experiment on Plasmodium falciparum [2] it was 92%; in the experiment with HepG2 it was 7%.

`Cl.O=C(O[C@H]1CN[C@H](C#Cc2cc3c(Nc4ccc(OCc5cccc(F)c5)c(Cl)c4)ncnc3s2)C1)N1CCCC1`: the Inhibition is reported as 99% in the experiment with Plasmodium falciparum [1], 67% in the experiment with Plasmodium falciparum [2] and 11% in the experiment on HepG2.

Regarding `Cl.O=C(c1ccc(-c2ccc(Cl)cc2)o1)N1CCc2cc3nccc(N4CCN5CCC[C@H]5C4)c3cc21`, the Inhibition in the experiment with Plasmodium falciparum [1] amounted to 100%; with Plasmodium falciparum [2] it was 86%; in the experiment on HepG2, 1%.

As for `CCNc1cc(C(=O)N[C@@H](Cc2ccccc2)[C@H](O)CNCCCc2ccc(OC)cc2)cc(N2CCCC2=O)c1.O=C(O)C(F)(F)F`, the Inhibition in the experiment with Plasmodium falciparum [1] is 99%; in the experiment with Plasmodium falciparum [2], 96%; with HepG2, 4%.

Consider `CCC[C@@H]([C@@H](CC1CCCCC1)C(=O)N[C@@H](CCOC(=O)NCC)C(=O)Nc1nccs1)N(O)C=O`, for which the Inhibition in the experiment with Plasmodium falciparum [1] is listed as 100%; in the experiment on Plasmodium falciparum [2] it was 79%; with HepG2, 0%.

`Cc1noc(C)c1-c1cccc(CNCc2ccc(-c3ccc(-c4nc5cccc(C)c5[nH]4)cc3)cc2)c1.O=C(O)C(F)(F)F`: the Inhibition with Plasmodium falciparum [1] came out at 100%; with Plasmodium falciparum [2] it was 95%; with HepG2, 28%.
